According to PubChem BioAssay (EPA / NIEHS):
Activity calls are given as the source filed them. Rule for the calls: active = hit-call score of the fitted dose curve at least 0.9, where 1 is the maximum; inactive = score below 0.9.

Legend:
[1] = CEETOX_H295R_TESTO: CeeTox H295R High-throughput Steroidogenesis Assay for Testosterone (TESTO) (AID 2283457); settings: actives raise or lower the signal
Procedure: CEETOX_H295R is a cell-based, multiplexed-readout assay that uses H295R, a human adrenal gland cell line, with measurements taken at 48 hours after chemical dosing in a 96-well plate.CEETOX_H295R_TESTO is one of 23 assay component(s) measured or calculated from the CEETOX_H295R assay. It is designed to make measurements of hormone induction, a form of inducible reporter, as detected with […] by HPLC-MS-MS technology.Data from the assay component CEETOX_H295R_TESTO was analyzed into 1 assay endpoint. This assay endpoint, CEETOX_H295R_TESTO, was analyzed with bidirectional fitting relative to DMSO as the negative control and baseline of activity. Using a type of inducible reporter, gain or loss-of-signal activity using HPLC-MS-MS was used to understand synthesis of Testosterone in H295R cell line at 48hr of chemical exposure. To generalize the intended target to other relatable targets, this assay endpoint is annotated to the steroid hormone intended target family, where the subfamily is androgens.
Cell culture and media preparation procedures were conducted in accordance with OECD Test No. 456 guidelines, with minor modifications. […] For steroid quantification, media samples were shipped to OpAns, LLC (Durham, NC) on dry ice, and samples were thawed to room temperature prior to liquid-liquid extraction. […] Steroid hormones were separated by HPLC, eluted using a reverse phase C18 gradient with electrospray positive ionization, followed by quantification by tandem mass spectrometry (MS/MS). Data were acquired on a MassHunter Workstation Acquisition version B03.01 (Agilent Technologies, Inc.) and processed using MassHunter Quantitative Analysis for QQQ. Accuracy was determined for each hormone analyte from 3 standards to determine upper and lower limits of quantification (ULOQ and LLOQ, respectively) using a 7-point standard curve. Precision and accuracy of the extraction and quantification methods were calculated as the percent relative standard deviation (%RSD) of the spiked standards and percent spiked standard recovered, respectively. […]

[2] = read-out: Forkhead box O1 (FOXO1), FOXO1 (gene 2308); test: LTEA_HepaRG_FOXO1: Life Technologies and Expression Analysis (LTEA) Assay for Forkhead box O1 (FOXO1) using HepaRG (AID 2283456); settings: mRNA level, 48 h; actives raise or lower the signal
Procedure: (§1) LTEA_HepaRG is a cell based, multiplexed-readout assay that uses HepaRG, a human liver cell line, with measurements taken at 48 hours after chemical dosing on a 96-well plate.LTEA_HepaRG_FOXO1 is one of 102 assay component(s) measured in the LTEA HepaRG cell culture assay. It is a marker of Cell proliferation, survival, death.Data from the assay component LTEA_HepaRG_FOXO1 was analyzed into 1 endpoint. This assay endpoint, LTEA_HepaRG_FOXO1, was analyzed with bidirectional fitting relative to DMSO as the negative control and baseline of activity. Using a type of inducible reporter, measures of mRNA induction for gain or loss-of-signal activity can be used to understand regulation of transcription factor activity. To generalize the intended target to other relatable targets, this assay endpoint is annotated to the dna binding intended target family, where the subfamily is forkhead box protein.
(§2) A total of 1060 chemcials from the ToxCast library were tested in eight-point concentration-response experiments. Cell culture and cytotoxicity assays were conducted at Thermo Fisher Scientific's Custom Services facility (Madison, WI). A single lot of human HepaRG cells (Thermo Fisher Scientific, Frederick, MD) was used for the cell culture experiments. 96-well format collagen type I coated plates of human HepaRG cells were prepared using established methods. Briefly, cryopreserved HepaRG cells were thawed, plated at a density of approximately 100,000 cells/well in HepaRG Thaw, Plate, and General Purpose media (HPRG770, Thermo Fisher Scientific), and incubated for 48 hours. […] Fluidigm's 96.96 Dynamic ArrayTM (Fluidigm, Amsterdam, the Netherlands) technology was used for gene expression analyses by quantitative reverse transcription polymerase chain reaction (qRT-PCR, performed by Quintiles/Expression Analysis, Durham, NC)89. […]

[3] = read-out: growth arrest and DNA damage 45 (GADD45A), GADD45A (gene 1647); test: LTEA_HepaRG_GADD45A: Life Technologies and Expression Analysis (LTEA) Assay for growth arrest and DNA damage 45 (GADD45A) using HepaRG (AID 2283458); settings: mRNA level, 48 h; actives raise or lower the signal
Procedure: as §1, with “plate.LTEA_HepaRG_GADD45A” for “plate.LTEA_HepaRG_FOXO1”, “Oxidative Stress.Data” for “Cell proliferation, survival, death.Data”, “LTEA_HepaRG_GADD45A” for “LTEA_HepaRG_FOXO1”, “LTEA_HepaRG_GADD45A,” for “LTEA_HepaRG_FOXO1,”, “cell cycle” for “dna binding”, “Oxidative Stress.” for “forkhead box protein.”
as §2

[4] = read-out: Forkhead box O3 (FOXO3), FOXO3 (gene 2309); test: LTEA_HepaRG_FOXO3: Life Technologies and Expression Analysis (LTEA) Assay for Forkhead box O3 (FOXO3) using HepaRG (AID 2283459); settings: mRNA level, 48 h; actives raise or lower the signal
Outline: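 Gene-expression endpoint: FOXO3 transcript level by qRT-PCR in HepaRG cultures treated 48 h with chemicals up to 100 uM (half-log, 0.5% DMSO vehicle).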

[5] = read-out: ABC Transporter (ABCB1), ABCB1 (gene 5243); test: LTEA_HepaRG_ABCB1: Life Technologies and Expression Analysis (LTEA) Assay for ABC Transporter (ABCB1) using HepaRG (AID 2283460); settings: mRNA level, 48 h; actives raise or lower the signal
Outline: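 Human liver HepaRG line treated 48 h with up to 100 uM compound (eight half-log points, 0.5% DMSO); ABCB1 mRNA change fitted bidirectionally against DMSO controls.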

[6] = read-out: growth arrest and DNA damage 45 (GADD45B), GADD45B (gene 4616); test: LTEA_HepaRG_GADD45B: Life Technologies and Expression Analysis (LTEA) Assay for growth arrest and DNA damage 45 (GADD45B) using HepaRG (AID 2283461); settings: mRNA level, 48 h; actives raise or lower the signal
Outline: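 Transcript level quantified by Fluidigm TaqMan qRT-PCR with three housekeeping genes for normalization, analyzed for up- or down-regulation against 0.5% DMSO. HepaRG cultures dosed 48 h at eight half-log concentrations up to 100 uM, duplicates.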

[7] = read-out: ABC Transporter (ABCC3), ABCC3 (gene 8714); test: LTEA_HepaRG_ABCC3: Life Technologies and Expression Analysis (LTEA) Assay for ABC Transporter (ABCC3) using HepaRG (AID 2283462); settings: mRNA level, 48 h; actives raise or lower the signal
Outline: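 Transcript level by TaqMan qRT-PCR, normalised to three housekeeping genes, fitted in both directions relative to vehicle. Chemicals tested in duplicate at eight half-log concentrations up to 100 uM for 48 h on HepaRG cells (0.5% DMSO).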

[8] = read-out: ABC Transporter (ABCB11), ABCB11 (gene 8647); test: LTEA_HepaRG_ABCB11: Life Technologies and Expression Analysis (LTEA) Assay for ABC Transporter (ABCB11) using HepaRG (AID 2283463); settings: mRNA level, 48 h; actives raise or lower the signal
Outline: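 Using HepaRG cultures held in 0.5% DMSO, chemicals were tested at half-log dilutions from 100 uM for 48 h. Induction or suppression of ABCB11 mRNA, normalized to ACTB, GAPDH and POLR2A, was fitted bidirectionally against vehicle.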

[9] = read-out: ABC Transporter (ABCC2), ABCC2 (gene 1244); test: LTEA_HepaRG_ABCC2: Life Technologies and Expression Analysis (LTEA) Assay for ABC Transporter (ABCC2) using HepaRG (AID 2283464); settings: mRNA level, 48 h; actives raise or lower the signal
Outline: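 Endpoint is ABCC2 transcript level from qRT-PCR, normalized to three housekeeping genes and fitted bidirectionally relative to DMSO. Human HepaRG cells received test chemical for 48 h at up to 100 uM (8 points, half-log steps, 0.5% DMSO), duplicate wells.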

[10] = read-out: Broad substrate specificity ATP-binding cassette transporter ABCG2 (Homo sapiens) (UniProt Q9UNQ0); test: LTEA_HepaRG_ABCG2: Life Technologies and Expression Analysis (LTEA) Assay for ABC Transporter (ABCG2) using HepaRG (AID 2283465); settings: mRNA level, 48 h; actives raise or lower the signal
Outline: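 Gene expression of ABCG2 in HepaRG liver cells is quantified by qRT-PCR following 48 h exposure across an eight-point series topping at 100 uM. Values come from bidirectional fitting relative to DMSO vehicle.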

Measured: outcome

Broad substrate specificity ATP-binding cassette transporter ABCG2 (Homo sapiens), sequence (Q9UNQ0 whole entry, looked up): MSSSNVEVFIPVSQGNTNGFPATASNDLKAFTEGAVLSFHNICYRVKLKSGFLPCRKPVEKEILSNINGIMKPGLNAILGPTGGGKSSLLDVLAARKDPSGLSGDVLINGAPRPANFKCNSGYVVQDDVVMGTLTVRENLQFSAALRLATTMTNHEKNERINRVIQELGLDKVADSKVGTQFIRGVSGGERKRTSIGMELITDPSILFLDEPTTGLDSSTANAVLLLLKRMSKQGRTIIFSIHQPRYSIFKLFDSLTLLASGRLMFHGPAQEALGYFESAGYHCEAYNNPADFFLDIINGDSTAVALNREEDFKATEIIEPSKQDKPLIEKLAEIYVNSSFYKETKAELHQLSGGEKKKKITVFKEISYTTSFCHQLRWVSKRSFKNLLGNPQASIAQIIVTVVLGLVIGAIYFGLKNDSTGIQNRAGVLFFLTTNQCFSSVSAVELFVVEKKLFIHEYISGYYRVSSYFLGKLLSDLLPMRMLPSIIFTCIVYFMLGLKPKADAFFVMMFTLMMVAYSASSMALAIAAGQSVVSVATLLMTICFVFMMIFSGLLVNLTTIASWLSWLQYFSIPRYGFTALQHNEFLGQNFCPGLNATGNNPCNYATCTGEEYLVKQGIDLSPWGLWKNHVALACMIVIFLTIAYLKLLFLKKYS

C=CC(=O)OCCCCCCOC(=O)C=C
inactive: [1]

Nc1ccc(C(=O)O)cc1
not listed: [1]
inactive: all other assays above

CCOC(=O)C1=NN(c2ccc(Cl)cc2Cl)C(C)(C(=O)OCC)C1 (stereo not given)
inactive: [1]

COc1ccc(C(=O)c2ccccc2)c(O)c1
inactive: [1]

Cc1ccc([N+](=O)[O-])cc1N
not listed: [1]
inactive: all other assays above

C1CNCCN1
not listed: [1]
inactive: all other assays above
